Where a name gives a salt, the structure may show the parent alone.

3 molecules from article PMC6792352, “Limited Chemical Structural Diversity Found to Modulate Thyroid Hormone Receptor in the Tox21 Chemical Library” (Environmental Health Perspectives, 2019) can be followed below.

The test system of the assay is thyroid hormone receptor (endogenous TRα and TRβ). Also noted: species or system GH3-TRE-Luc (rat pituitary); GH3-TRE-Luc luciferase reporter, antagonist mode against 1 nM T3, loss of signal, qHTS. The conditions noted are these: read-out: Average AC50 (uM) GH3-TRE-Antag, antagonist mode, 1 nM T3, no GH3 cytotoxicity hit.
One may read the AC50 as the concentration at which the activity in the assay is half-maximal. As for `CCCC(=O)N1CCCN(c2nc(N)c3cc(OC)c(OC)cc3n2)CC1` [Bunazosin hydrochloride], the AC50 amounted to 47.9 µM.

On to `CC/C=C\C/C=C\C/C=C\CCCCCCCC(=O)O` [Linolenic acid], for which the AC50 was greater than 50 µM. The same measure for `O=C(Nc1ccc([N+](=O)[O-])cc1)Nc1ccc([N+](=O)[O-])cc1` [4,4'-Dinitrodiphenylurea]: 0.491 µM.
